Most compounds without a hit are left out; they make up all but 2.4% or so of the library.
MEKK2mut PB1 HTS – signal of MEK5 binding to mutant human MEKK2 PB1 domain; bead flow cytometry, Alexa488-MEK5 binding to MEKK2 mutant; percent response, % at 10 µM; 290,000 tested, 0.35% active; in the data active means percent response above about 24%, passing the limit was not always enough
Pf gamet viab – P. falciparum stage V gametocyte viability inhibition; AID 743093; P. falciparum stage V gametocytes, ATP luminescence, 24 h; inhibition, % at 10.9 µM; 150,000 tested, 0.065% active;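 active means inhibition above the mean plus 3 SD of compounds within the control limits, set per campaign, cut at about 38% in these data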
MEKK2wt PB1 HTS – raises or lowers MEK5 binding to wildtype human MEKK2 PB1 domain | Q9Y2U5 | bead flow cytometry, Alexa488-MEK5 binding to MEKK2 WT; actives lie on both sides | binding response (% of control), % at 10 µM | 290,000 tested, 1.1% active; in the data active means binding response below about 67% or above about 130%
MEKK3 PB1 HTS – MEKK3-MEK5 PB1 interaction, increase or decrease | Q99759 | bead-based flow cytometry, Alexa488-MEK5 binding to MEKK3; actives lie on both sides; 0 = blocked by unlabeled MEK5, 100 = vehicle | binding response (% of control), % at 10 µM | 290,000 tested, 1.4% active | AID 1529;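 active means binding response more than 3 SD above or below the average of its plate-row segment, actives on both sides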;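 further: Alexa488 bead fluorescence after subtracting the streptavidin-only scavenger bead signal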
Target sequence (Q99759 whole entry, looked up): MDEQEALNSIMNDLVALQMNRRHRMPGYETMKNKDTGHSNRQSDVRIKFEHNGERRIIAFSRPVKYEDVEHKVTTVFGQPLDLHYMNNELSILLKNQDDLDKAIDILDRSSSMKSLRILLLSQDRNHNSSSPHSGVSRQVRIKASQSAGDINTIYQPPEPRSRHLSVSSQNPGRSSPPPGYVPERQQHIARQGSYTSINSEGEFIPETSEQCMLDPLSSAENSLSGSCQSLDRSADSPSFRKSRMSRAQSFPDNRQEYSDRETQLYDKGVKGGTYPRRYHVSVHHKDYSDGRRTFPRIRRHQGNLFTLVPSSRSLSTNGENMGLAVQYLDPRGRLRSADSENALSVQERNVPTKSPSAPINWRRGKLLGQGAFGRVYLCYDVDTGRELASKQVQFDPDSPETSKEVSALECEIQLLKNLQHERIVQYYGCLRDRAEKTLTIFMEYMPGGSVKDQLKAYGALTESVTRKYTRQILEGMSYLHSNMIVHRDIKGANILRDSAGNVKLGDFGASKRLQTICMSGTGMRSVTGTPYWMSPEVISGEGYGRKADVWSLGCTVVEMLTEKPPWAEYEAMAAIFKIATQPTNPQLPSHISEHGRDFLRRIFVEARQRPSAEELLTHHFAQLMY
Arbovirus anti – blocks arbovirus infection; AID 1251; 200,000 tested, 0.37% active; arbovirus infection cell-based antiviral screen; inhibition, % at 10 µM; in the data active means inhibition above about 30%
MEKK2wt confirm – raises or lowers MEK5 binding to wildtype human MEKK2, retest; 5,900 tested, 2.4% active; bead flow cytometry, Alexa488-MEK5 binding to MEKK2 WT; actives lie on both sides; shares compounds with MEKK3 PB1 HTS; binding response (% of control), % at 10 µM; in the data active means binding response below about 16% or above about 210%; inactive means in between
MEKK2mut confirm – signal of MEK5 binding to mutant human MEKK2, retest. shares compounds with MEKK3 PB1 HTS. bead flow cytometry, Alexa488-MEK5 binding to MEKK2 mutant. percent response, % at 10 µM. 5,900 tested, 2% active; in the data active means percent response mostly above about 71%, no sharp cut-off; inactive means mostly below about 38%;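 further: higher means compound restores mutant binding toward wildtype level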
MEKK3 confirm – confirmation of inhibitors of MEK5 binding to human MEKK3 | shares compounds with MEKK3 PB1 HTS | bead flow cytometry, Alexa488-MEK5 binding to MEKK3; hits give low values | binding response (% of control), % at 10 µM | 5,900 tested, 1.8% active | AID 1894;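 active means binding response below 72% of control, or above a set upper limit, though filed actives all read lower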
A number is an active result; 0 = inactive; - = no result shown; + = active, no number; [ ] = another dose, or the depositor's remark.

SMILES	MEKK2mut PB1 HTS	Pf gamet viab	MEKK2wt PB1 HTS	MEKK3 PB1 HTS	Arbovirus anti	MEKK2wt confirm	MEKK2mut confirm	MEKK3 confirm
O=C(O)C1=C[C@H](c2csc3ccccc23)C[C@H](OCc2ccc(CO)cc2)O1	0	0	0	66[inhibitor]	0	0	0	0
CO/N=C(\c1nonc1N)N1CCN(c2ccc([N+](=O)[O-])cc2Cl)CC1	0	0	0	0	0	-	-	-
CNc1nc(NCc2ccccc2)c2ccccc2n1	0	0	0	0	-	-	-	-
CCOC(=O)c1c(C)n(-c2ccc(C)cc2)c2ccc(O)c(CN(C)C)c12	0	0	138.0	0	0	0	0	0
O=C(Nc1ccc(S(=O)(=O)NCc2ccccc2)cc1)c1ccccc1[N+](=O)[O-]	0	0	0	158	0	0	0	0
CCOC(=O)c1oc2ccccc2c1COC(=O)CNC(=O)c1cccc(C)c1	0	-	0	0	-	-	-	-
Cc1ccc(-n2c(C)cc(C(=O)COc3cccnc3[N+](=O)[O-])c2C)cc1	0	-	0	152.0	0	0	0	0
CCOc1ccc(CCNC(=O)C2CC(C)=CCC2C(=O)O)cc1OCC (centres undefined)	0	-	0	0	-	-	-	-
COc1ccc(N/C=C\C(=O)c2ccc3c(c2)OCO3)cc1	0	-	-1.0[inhibitor]	1.0[inhibitor]	0	0	0	0
Cc1nc(Oc2ccc(S(=O)(=O)N3CCOCC3)cc2Cl)c2c3c(sc2n1)CCCC3	0	0	0	0	0	-	-	-
CN1CCN(C(c2ccc(C(F)(F)F)cc2)c2cc(Cl)c3cccnc3c2O)CC1 (centres undefined)	0	-	0	0	-	-	-	-
CCN(CC)c1ccc(S(=O)(=O)N2CCOCC2)cc1NC(=O)CN1CCc2ccccc2C1	0	0	0	0	0	-	-	-
COc1ccccc1Nc1nc(NCc2ccco2)c2ccccc2n1	0	0	177	0	-	0	0	0
COc1ccccc1NC(=O)CNC(=O)c1ccccc1C	0	0	0	75[inhibitor]	0	0	0	0
CC(C)CC(OC(=O)c1ccco1)C(=O)NC1CCCC1 (centres undefined)	0	-	0	0	-	-	-	-
O=C(O)CC(NC(=O)Cc1ccc(Cl)cc1)c1ccco1 (centres undefined)	0	0	0	0	0	-	-	-
Cc1ccc(C2=CSC3=NS(=O)(=O)CCN23)cc1	0	0	0	0	0	-	-	-
CCCSC(=O)N(CC)CC(=O)Nc1c(CC)cccc1CC	0	-	0	0	0	-	-	-
CCC(=O)N1CCc2cc(S(=O)(=O)CCC(=O)NCc3ccccc3OC)ccc21	0	-	0	0	-	-	-	-
COCCN1C(=S)N[C@@H](c2cccc(F)c2)C(C(=O)OC)=C1C	37.0	-	147.0	0	-	0	0	0
CCOc1cc(CNCCCN2CCOCC2)ccc1OCC(=O)Nc1cccc2ccccc12	0	0	141	0	0	0	0	0
COC(=O)c1ccc(N2CCN(S(=O)(=O)c3ccc(Br)cc3)CC2)c([N+](=O)[O-])c1	0	-	0	129	0	0	0	0
CCN(CC)C(=O)n1c(Cc2ccccc2)nc2ccccc21	0	0	0	0	-	-	-	-
O=C(CCc1ccccc1)Nc1ccc2c(c1)C(=O)OC2	0	-	0	0	-	-	-	-
Cc1cc(Nc2ncc(Cl)cc2Cl)n(-c2ccccc2)n1	0	0	0	139	0	0	0	0
SMILES	MEKK2mut PB1 HTS	Pf gamet viab	MEKK2wt PB1 HTS	MEKK3 PB1 HTS	Arbovirus anti	MEKK2wt confirm	MEKK2mut confirm	MEKK3 confirm
CCOC(=O)c1c(/N=C/c2cc([N+](=O)[O-])ccc2O)sc(C)c1C	0	0	0	0	0	-	-	-
COc1ccc(CCN(Cc2cc3ccc(C)cc3[nH]c2=O)C(C)=O)cc1OC	0	0	0	135	-	0	0	0
COc1cc(C(=O)N(C)CC2CCN(CCc3cccc(C(F)(F)F)c3)CC2)ccc1C	0	0	0	0	-	-	-	-
CCN(CC)c1ccc(C=Nc2ccccc2C)c(O)c1	0	0	0	140	0	0	0	0
Cc1cccc(NC(=O)COC(=O)Cc2cccc(C(F)(F)F)c2)c1C	0	0	0	145	0	0	0	0
O=C(CSc1nc2ccccc2s1)Nc1ccc2c(c1)OCO2	0	0	0	158	0	0	0	0
Cc1ccc(NC(=O)N2CCCC2C(=O)NCc2ccc(Cl)cc2)cc1 (centres undefined)	0	-	0	0	-	-	-	-
COc1cc(/C=N/NC(=O)CN(Cc2ccccc2)S(=O)(=O)c2ccc3c(c2)OCCO3)ccc1O	0	0	0	136.0	0	0	0	0
COc1ccccc1C(=O)NNC(=O)C1CC=CCC1 (centres undefined)	0	-	38[inhibitor]	25[inhibitor]	-	0	0	0
COc1cc(CNc2ccc(O)cc2)cc(Br)c1OCc1ccccc1	0	0	0	0	0	-	-	-
CCc1ccc(C(=O)NCc2ccc(Cl)cc2Cl)cc1	0	0	0	0	0	-	-	-
CCN(CC)c1ccc2cc(C(C)=O)c(=O)oc2c1	0	-	0	0	0	-	-	-
COc1cc(/C=c2\sc3nc(=O)c(-c4ccccc4)nn3c2=O)ccc1OCCC(C)C	0	-	0	140	0	0	0	0
O=C(CSc1nc2ccccc2s1)Nc1cc(S(=O)(=O)N2CCOCC2)ccc1Cl	0	0	0	129	0	0	0	0
Cc1ccc(C(=O)Nn2cnnc2)cc1S(=O)(=O)N1CCOCC1	0	0	0	0	-	-	-	-
COc1ccccc1N(CC(=O)Nc1ccc2c(c1)OCCO2)S(=O)(=O)c1ccc(C)cc1	0	-	0	0	-	-	-	-
O=C(OCc1cc2ccccc2[nH]c1=O)C1CCCCC1	0	-	0	0	0	-	-	-
O=C(Nc1cccc(-c2csc(Nc3ccc(Cl)cc3)n2)c1)c1cccc(C(F)(F)F)c1	0	0	0	123	-	0	0	0
Cn1cc(CN2CCCC(C(=O)c3ccc(-c4ccccc4)c(F)c3)C2)cn1 (centres undefined)	0	0	0	0	0	-	-	-
CCc1ccc(-c2cc(C(=O)NCc3ccccn3)c3ccccc3n2)cc1	0	-	0	0	0	-	-	-
CSc1ccc(CN2CCN(CC=C(C)C)C(CCO)C2)cc1 (centres undefined)	0	0	0	0	0	-	-	-
COc1cc(OC)cc(C(=O)N2CC(=O)Nc3ccccc32)c1	0	-	0	0	-	-	-	-
Cc1oc(-c2ccccc2Cl)nc1CSc1nc2c(c(=O)[nH]1)CCC2	0	-	0	75[inhibitor]	0	0	0	0
OC(CNCCc1ccccc1)COc1ccc(OCC(O)CNCCc2ccccc2)cc1 (centres undefined)	0	0	172	0	-	0	0	0
CCC(C)(C)c1ccc(OCCCC[n+]2ccc(C)cc2)c(C(C)(C)CC)c1	56.0	0	189.0	0	0	0	0	0

Screening results: PubChem BioAssay, several laboratories
